Experimental data published in the supplement of paper PMC10849652.
Of roughly 7,900 targets only a part is listed; those with a hit were picked by preference. About 0.6% of all pairs of compound and target were hits.

Assays:
Test in all cases: log2 fold change, soluble protein after heating vs DMSO (PISA); higher = thermal stabilisation; K562 cells, 10 uM, 30 min; active = over 0.2 and 3.5 SD of the protein, either way, in both replicates (recomputed)
IRAK-1-4 Inhibitor I = compound: C1COCCN1CCN2C3=CC=CC=C3N=C2NC(=O)C4=CC(=CC=C4)[N+](=O)[O-] [IRAK-1-4 Inhibitor I]
Procedure, shortened: (§1)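 Soluble protein was quantified by TMTpro 16plex LC-MS/MS after channel sums were equalised. It was obtained as the supernatant after 21,000xg for 90 min from pooled aliquots of K562 cells (2×10^6 cells/mL, 10 μM compound, 30 min) heated for 3 min across 48°C-58°C and extracted in PBS with 0.5% NP-40 at 4°C. Thermal stability values are relative to control samples and come from duplicates. They are given as log2 fold changes.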

ibrutinib = compound: C=CC(=O)N1CCC[C@@H](n2nc(-c3ccc(Oc4ccccc4)cc3)c3c(N)ncnc32)C1 [ibrutinib]
Procedure, shortened: as §1

[1] = compound: CC(=O)c1cnc2ccc(-c3cc(Cl)c(O)c(Cl)c3)nc2c1N[C@H]1CC[C@H](CN(C)C)CC1
Procedure, shortened: as §1

ralimetinib = compound: CC(C)(C)Cn1c(N)nc2ccc(-c3[nH]c(C(C)(C)C)nc3-c3ccc(F)cc3)nc21 [ralimetinib]
Procedure, shortened: as §1

[2] = compound: CC(C)(O)CC(=O)NCCn1ccc2ncnc(Nc3ccc(Oc4cccc(C(F)(F)F)c4)c(Cl)c3)c21
Procedure, shortened: as §1

[3] = compound: CC(C)C1=C2N=C(C=C(N2N=C1)NCC3=CC=CC=C3)NCCCCCCN
Procedure, shortened: as §1

[4] = compound: CC(C)C[C@@H](C=O)NC(=O)[C@H](CC(C)C)NC(=O)[C@H](CC(C)C)NC(=O)OCc1ccccc1
Procedure, shortened: as §1

pinometostat = compound: CC(C)N(C[C@H]1O[C@@H](n2cnc3c(N)ncnc32)[C@H](O)[C@@H]1O)[C@H]1C[C@@H](CCc2nc3cc(C(C)(C)C)ccc3[nH]2)C1 [pinometostat]
Procedure, shortened: as §1

[5] = compound: CC1=C(C(CC(=O)N1)C2=CC=C(C=C2)C(F)(F)F)C(=O)NC3=C(C=C4C(=C3)C=NN4)F
Procedure, shortened: as §1

[6] = compound: CC1=C(C2=C(C=C1)C(=O)C3=CC=CC=C3N2CCCN)C
Procedure, shortened: as §1

Measured: log2 fold change

SCAF8 isoform 2 (UniProt Q9UPN6)
UniProt Q9UPN6, sequence (Q9UPN6 whole entry, looked up): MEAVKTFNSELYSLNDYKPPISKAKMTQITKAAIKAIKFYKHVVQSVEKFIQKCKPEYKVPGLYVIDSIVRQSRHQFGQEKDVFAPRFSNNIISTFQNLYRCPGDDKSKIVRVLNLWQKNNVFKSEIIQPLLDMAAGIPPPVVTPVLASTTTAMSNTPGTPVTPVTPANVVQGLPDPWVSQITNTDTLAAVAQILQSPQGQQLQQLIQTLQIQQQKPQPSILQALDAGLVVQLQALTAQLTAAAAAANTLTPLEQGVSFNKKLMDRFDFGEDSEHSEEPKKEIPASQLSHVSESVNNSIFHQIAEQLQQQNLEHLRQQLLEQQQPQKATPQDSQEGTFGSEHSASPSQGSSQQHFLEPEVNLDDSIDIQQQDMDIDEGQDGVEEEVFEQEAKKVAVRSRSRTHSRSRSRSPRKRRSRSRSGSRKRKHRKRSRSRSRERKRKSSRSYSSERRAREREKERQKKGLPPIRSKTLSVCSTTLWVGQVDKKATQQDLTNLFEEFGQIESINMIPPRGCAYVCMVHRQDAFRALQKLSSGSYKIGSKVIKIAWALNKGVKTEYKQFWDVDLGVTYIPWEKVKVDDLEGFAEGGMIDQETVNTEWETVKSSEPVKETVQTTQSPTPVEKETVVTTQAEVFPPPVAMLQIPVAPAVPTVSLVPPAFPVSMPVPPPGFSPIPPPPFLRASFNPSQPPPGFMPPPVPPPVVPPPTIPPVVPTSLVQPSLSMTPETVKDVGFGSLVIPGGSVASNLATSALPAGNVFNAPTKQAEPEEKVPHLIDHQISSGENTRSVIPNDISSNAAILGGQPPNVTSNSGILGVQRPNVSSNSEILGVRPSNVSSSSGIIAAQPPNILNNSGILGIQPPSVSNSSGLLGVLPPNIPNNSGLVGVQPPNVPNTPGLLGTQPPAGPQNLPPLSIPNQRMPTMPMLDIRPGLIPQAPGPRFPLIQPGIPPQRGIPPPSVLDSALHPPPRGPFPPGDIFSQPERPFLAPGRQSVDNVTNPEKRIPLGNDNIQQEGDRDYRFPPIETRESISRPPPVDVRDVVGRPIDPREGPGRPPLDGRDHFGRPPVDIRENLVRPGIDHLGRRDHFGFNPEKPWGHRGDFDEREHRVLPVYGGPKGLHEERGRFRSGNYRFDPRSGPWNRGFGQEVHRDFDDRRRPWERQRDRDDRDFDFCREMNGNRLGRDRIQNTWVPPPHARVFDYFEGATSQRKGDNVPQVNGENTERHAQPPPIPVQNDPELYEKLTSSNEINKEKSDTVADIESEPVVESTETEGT
inactive: IRAK-1-4 Inhibitor I 0.035 | ibrutinib -0.057 | [1] -0.145 | ralimetinib -0.054 | [2] -0.169 | [4] 0.23 | pinometostat 0.065 | [5] -0.05 | [6] 0.138
active: [3] -0.417

SHCBP1 (UniProt Q8NEM2)
active: [3] -0.516
inactive: IRAK-1-4 Inhibitor I -0.11 | ibrutinib -0.072 | [1] -0.013 | ralimetinib 0.025 | [2] -0.121 | [4] 0.012 | pinometostat 0.066 | [5] 0.074 | [6] 0.02

RARS (UniProt P54136)
UniProt P54136, sequence (P54136 whole entry, looked up): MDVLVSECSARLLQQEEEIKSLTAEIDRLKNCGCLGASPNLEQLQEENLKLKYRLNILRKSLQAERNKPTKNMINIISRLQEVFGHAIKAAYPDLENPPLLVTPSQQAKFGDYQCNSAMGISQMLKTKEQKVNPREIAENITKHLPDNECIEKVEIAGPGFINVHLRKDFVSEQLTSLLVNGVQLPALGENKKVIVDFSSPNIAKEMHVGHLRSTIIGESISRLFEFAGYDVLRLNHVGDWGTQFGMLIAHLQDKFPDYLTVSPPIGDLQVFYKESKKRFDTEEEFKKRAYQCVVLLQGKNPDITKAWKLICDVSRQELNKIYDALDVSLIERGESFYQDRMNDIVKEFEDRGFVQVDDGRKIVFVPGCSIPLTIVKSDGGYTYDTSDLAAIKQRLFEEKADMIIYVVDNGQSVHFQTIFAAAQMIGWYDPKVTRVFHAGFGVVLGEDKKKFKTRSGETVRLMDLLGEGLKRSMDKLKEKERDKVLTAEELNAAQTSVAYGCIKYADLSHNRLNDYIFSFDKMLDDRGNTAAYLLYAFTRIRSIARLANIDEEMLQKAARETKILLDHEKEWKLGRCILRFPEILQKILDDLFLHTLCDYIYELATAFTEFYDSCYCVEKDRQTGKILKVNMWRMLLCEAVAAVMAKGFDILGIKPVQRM
inactive: IRAK-1-4 Inhibitor I -0.087 | ibrutinib -0.024 | [1] 0.12 | ralimetinib 0.097 | [2] -0.001 | [4] 0.096 | pinometostat 0.32 | [5] 0.03 | [6] 0.009
active: [3] -0.545

RPS18 (UniProt P62269)
active: [6] -0.531
inactive: IRAK-1-4 Inhibitor I -0.099 | ibrutinib 0.053 | [1] 0.052 | ralimetinib 0.055 | [2] 0.06 | [3] -0.043 | [4] 0.054 | pinometostat 0.149 | [5] 0.063

RPS3 (UniProt P23396)
inactive: IRAK-1-4 Inhibitor I -0.091 | ibrutinib 0.02 | [1] 0.051 | ralimetinib 0.034 | [2] 0.005 | [3] -0.096 | [4] 0.016 | pinometostat 0.128 | [5] 0.031
active: [6] -0.497

SACM1L (UniProt Q9NTJ5)
active: [3] -0.262
inactive: IRAK-1-4 Inhibitor I 0.008 | ibrutinib -0.031 | [1] -0.022 | ralimetinib 0.064 | [2] -0.007 | [4] -0.01 | pinometostat -0.042 | [5] -0.035 | [6] 0.029

RB1 (UniProt P06400)
UniProt P06400, sequence (P06400 whole entry, looked up): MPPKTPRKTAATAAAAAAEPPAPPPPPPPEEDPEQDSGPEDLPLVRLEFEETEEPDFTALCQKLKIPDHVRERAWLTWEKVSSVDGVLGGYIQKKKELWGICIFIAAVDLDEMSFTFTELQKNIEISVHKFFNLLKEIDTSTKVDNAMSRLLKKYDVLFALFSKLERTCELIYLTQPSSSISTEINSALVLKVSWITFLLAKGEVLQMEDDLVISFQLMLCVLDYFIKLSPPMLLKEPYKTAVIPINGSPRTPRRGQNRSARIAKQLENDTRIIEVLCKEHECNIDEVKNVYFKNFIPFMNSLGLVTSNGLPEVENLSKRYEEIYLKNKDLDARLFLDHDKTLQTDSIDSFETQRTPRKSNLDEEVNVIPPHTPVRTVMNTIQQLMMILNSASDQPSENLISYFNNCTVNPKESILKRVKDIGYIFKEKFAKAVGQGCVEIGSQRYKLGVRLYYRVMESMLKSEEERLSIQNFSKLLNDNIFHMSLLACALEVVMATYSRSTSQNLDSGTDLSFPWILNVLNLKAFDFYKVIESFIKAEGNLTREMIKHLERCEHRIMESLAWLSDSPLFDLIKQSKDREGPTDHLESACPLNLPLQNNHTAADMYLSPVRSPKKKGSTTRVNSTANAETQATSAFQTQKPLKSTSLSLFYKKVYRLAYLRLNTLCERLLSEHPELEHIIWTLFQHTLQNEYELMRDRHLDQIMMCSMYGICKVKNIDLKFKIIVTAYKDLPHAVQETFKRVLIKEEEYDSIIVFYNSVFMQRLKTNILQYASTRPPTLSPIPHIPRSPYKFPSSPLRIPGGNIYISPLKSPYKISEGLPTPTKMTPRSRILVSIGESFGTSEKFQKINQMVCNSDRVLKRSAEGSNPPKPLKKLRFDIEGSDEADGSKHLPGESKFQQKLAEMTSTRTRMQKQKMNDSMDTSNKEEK
active: [1] -0.761 | [3] -0.386
inactive: IRAK-1-4 Inhibitor I 0.015 | ibrutinib 0.025 | ralimetinib -0.06 | [2] -0.054 | [4] 0.032 | pinometostat -0.006 | [5] -0.007 | [6] -0.035

SCYL3 isoform 2 (UniProt Q8IZE3)
inactive: IRAK-1-4 Inhibitor I 0.087 | ibrutinib 0.02 | [1] -0.002 | ralimetinib -0.043 | [2] -0.063 | [3] -0.052 | [4] -0.002 | pinometostat 0.054 | [5] 0.013 | [6] -0.146

SGPL1 (UniProt O95470)
inactive: IRAK-1-4 Inhibitor I -0.05 | ibrutinib -0.018 | [1] -0.045 | ralimetinib 0.159 | [2] 0.017 | [3] 0.06 | [4] 0.002 | pinometostat 0.1 | [5] -0.025 | [6] 0.146

RRP9 (UniProt O43818)
UniProt O43818, sequence (O43818 whole entry, looked up): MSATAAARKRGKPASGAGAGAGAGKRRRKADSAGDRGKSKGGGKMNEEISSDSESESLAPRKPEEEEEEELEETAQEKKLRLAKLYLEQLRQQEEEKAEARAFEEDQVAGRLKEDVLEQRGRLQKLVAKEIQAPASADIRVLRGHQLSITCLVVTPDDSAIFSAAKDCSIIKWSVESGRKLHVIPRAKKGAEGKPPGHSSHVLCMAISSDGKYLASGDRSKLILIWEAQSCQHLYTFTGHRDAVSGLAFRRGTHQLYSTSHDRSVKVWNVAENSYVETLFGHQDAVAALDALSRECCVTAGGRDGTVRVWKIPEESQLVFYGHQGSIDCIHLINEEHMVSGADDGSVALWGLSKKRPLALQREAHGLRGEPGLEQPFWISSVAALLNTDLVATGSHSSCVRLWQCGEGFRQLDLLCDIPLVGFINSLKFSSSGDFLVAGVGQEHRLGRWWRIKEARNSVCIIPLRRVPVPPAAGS
active: [6] -0.432
inactive: IRAK-1-4 Inhibitor I -0.043 | ibrutinib 0.017 | [1] -0.062 | ralimetinib 0.014 | [2] 0.133 | [3] -0.04 | [4] -0.002 | pinometostat 0.01 | [5] 0.136

SERPINA7 (UniProt P05543)
inactive: IRAK-1-4 Inhibitor I 0.095 | ibrutinib 0.229 | [1] 0.227 | ralimetinib -0.062 | [2] 0.314 | [3] 0.066 | [4] 0.043 | pinometostat 0 | [5] 0.077 | [6] -0.245

SFXN5 (UniProt Q8TD22)
inactive: IRAK-1-4 Inhibitor I 0.225 | ibrutinib -0.048 | [1] -0.013 | ralimetinib -0.001 | [2] -0.175 | [3] -0.083 | [4] 0.187 | pinometostat 0.03 | [5] 0.008 | [6] 0.09

SETMAR (UniProt Q53H47)
inactive: IRAK-1-4 Inhibitor I 0.093 | ibrutinib -0.04 | [1] -0.135 | ralimetinib -0.025 | [2] 0.047 | [3] 0.227 | [4] -0.061 | pinometostat 0.078 | [5] 0.012
active: [6] 0.509

SCPEP1 (UniProt Q9HB40)
active: [3] -0.5
inactive: IRAK-1-4 Inhibitor I 0.044 | ibrutinib 0.072 | [1] -0.008 | ralimetinib -0.005 | [2] -0.038 | [4] 0.007 | pinometostat -0.032 | [5] -0.006 | [6] 0.073

RCOR1 (UniProt Q9UKL0)
UniProt Q9UKL0, sequence (Q9UKL0 whole entry, looked up): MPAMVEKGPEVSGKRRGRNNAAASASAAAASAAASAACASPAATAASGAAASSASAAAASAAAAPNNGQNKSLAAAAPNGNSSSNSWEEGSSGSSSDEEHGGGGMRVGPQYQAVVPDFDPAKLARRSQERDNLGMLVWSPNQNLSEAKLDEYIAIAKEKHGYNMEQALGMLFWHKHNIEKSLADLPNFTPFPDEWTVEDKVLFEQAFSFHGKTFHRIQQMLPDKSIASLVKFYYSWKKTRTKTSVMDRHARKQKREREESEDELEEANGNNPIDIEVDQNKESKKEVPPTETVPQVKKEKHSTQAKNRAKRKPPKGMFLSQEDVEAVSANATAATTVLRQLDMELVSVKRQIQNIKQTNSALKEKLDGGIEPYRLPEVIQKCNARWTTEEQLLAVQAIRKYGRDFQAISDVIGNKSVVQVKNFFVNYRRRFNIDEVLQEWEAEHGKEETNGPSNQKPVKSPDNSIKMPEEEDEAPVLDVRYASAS
inactive: IRAK-1-4 Inhibitor I -0.037 | ibrutinib -0.036 | [1] -0.14 | ralimetinib 0.002 | [2] -0.08 | [3] 0.002 | [4] -0.034 | pinometostat 0.026 | [5] 0.025 | [6] 0.021

SELENOH (UniProt Q8IZQ5)
UniProt Q8IZQ5, sequence (Q8IZQ5 whole entry, looked up): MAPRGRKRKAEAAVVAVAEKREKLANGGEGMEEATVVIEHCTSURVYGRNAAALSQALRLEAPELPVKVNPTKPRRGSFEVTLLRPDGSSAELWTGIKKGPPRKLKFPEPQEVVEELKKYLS
inactive: IRAK-1-4 Inhibitor I -0.018 | ibrutinib -0.039 | [1] 0.13 | ralimetinib 0.086 | [2] -0.017 | [3] 0.059 | [4] -0.012 | pinometostat -0.012 | [5] -0.052 | [6] 0.057

RRS1 (UniProt Q15050)
UniProt Q15050, sequence (Q15050 whole entry, looked up): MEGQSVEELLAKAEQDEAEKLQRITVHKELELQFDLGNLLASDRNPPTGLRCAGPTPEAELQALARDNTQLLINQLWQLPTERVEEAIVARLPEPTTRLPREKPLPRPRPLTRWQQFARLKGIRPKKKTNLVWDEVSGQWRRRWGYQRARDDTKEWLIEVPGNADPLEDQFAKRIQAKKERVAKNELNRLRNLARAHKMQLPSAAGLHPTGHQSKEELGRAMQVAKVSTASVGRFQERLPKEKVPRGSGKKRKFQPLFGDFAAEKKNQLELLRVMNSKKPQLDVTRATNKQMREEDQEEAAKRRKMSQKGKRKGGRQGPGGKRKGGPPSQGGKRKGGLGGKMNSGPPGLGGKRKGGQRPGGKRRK
inactive: IRAK-1-4 Inhibitor I -0.084 | ibrutinib 0.04 | [1] 0.217 | ralimetinib 0.118 | [2] 0.229 | [3] 0.312 | [4] 0.067 | pinometostat 0.297 | [5] -0.11
active: [6] -1

SASH1 (UniProt O94885)
inactive: IRAK-1-4 Inhibitor I 0.145 | ibrutinib -0.069 | [1] -0.097 | ralimetinib -0.138 | [2] 0.002 | [3] -0.25 | [4] 0.152 | pinometostat 0.081 | [5] -0.077 | [6] 0.07

RPA1 (UniProt P27694)
inactive: IRAK-1-4 Inhibitor I -0.026 | ibrutinib -0.022 | [1] -0.03 | ralimetinib -0.008 | [2] -0.053 | [3] -0.019 | [4] -0.027 | pinometostat -0.021 | [5] -0.007 | [6] 0.202

RIC8A isoform 3 (UniProt Q9NPQ8)
UniProt Q9NPQ8, sequence (Q9NPQ8 whole entry, looked up): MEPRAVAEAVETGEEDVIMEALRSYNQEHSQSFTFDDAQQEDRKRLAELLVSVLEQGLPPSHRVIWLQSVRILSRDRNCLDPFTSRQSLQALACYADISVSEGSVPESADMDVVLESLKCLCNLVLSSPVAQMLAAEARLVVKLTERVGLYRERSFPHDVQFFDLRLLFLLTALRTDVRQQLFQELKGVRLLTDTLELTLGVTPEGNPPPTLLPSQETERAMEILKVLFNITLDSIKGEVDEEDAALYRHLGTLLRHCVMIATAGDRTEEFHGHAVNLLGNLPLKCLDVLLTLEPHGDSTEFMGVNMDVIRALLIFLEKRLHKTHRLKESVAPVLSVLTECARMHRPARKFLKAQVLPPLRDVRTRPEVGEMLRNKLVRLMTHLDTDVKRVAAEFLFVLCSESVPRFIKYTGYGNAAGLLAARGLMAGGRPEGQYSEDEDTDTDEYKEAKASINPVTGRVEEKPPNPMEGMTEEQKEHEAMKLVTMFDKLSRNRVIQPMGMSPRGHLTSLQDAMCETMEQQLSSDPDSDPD
inactive: IRAK-1-4 Inhibitor I -0.073 | ibrutinib -0.051 | [1] -0.193 | ralimetinib 0.06 | [2] -0.052 | [3] -0.354 | [4] 0.066 | pinometostat 0.166 | [5] -0.005 | [6] -0.132

SKP1 (UniProt P63208)
UniProt P63208, sequence (P63208 whole entry, looked up): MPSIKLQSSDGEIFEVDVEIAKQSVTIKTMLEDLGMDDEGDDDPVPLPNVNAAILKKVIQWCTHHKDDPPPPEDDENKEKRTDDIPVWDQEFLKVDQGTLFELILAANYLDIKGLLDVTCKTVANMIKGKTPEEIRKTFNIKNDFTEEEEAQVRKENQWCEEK
inactive: IRAK-1-4 Inhibitor I 0.069 | ibrutinib 0.054 | [1] 0.03 | ralimetinib -0.02 | [2] -0.045 | [3] 0.068 | [4] -0.069 | pinometostat -0.08 | [5] 0.042 | [6] -0.049

RPS2 (UniProt P15880)
inactive: IRAK-1-4 Inhibitor I -0.101 | ibrutinib 0.042 | [1] 0.085 | ralimetinib 0.055 | [2] 0.019 | [3] -0.004 | [4] 0.061 | pinometostat 0.222 | [5] 0.032
active: [6] -0.682

RAB3IL1 (UniProt E9PK89)
inactive: IRAK-1-4 Inhibitor I -0.012 | ibrutinib -0.021 | [1] -0.006 | ralimetinib -0.018 | [2] -0.127 | [3] -0.032 | [4] 0.006 | pinometostat 0.017 | [5] 0.08 | [6] -0.005

RNPS1 (UniProt Q15287)
active: [6] -0.746
inactive: IRAK-1-4 Inhibitor I -0.159 | ibrutinib -0.031 | [1] -0.317 | ralimetinib 0.128 | [2] -0.039 | [3] -0.126 | [4] 0.066 | pinometostat 0.08 | [5] -0.032

RFC3 (UniProt P40938)
inactive: IRAK-1-4 Inhibitor I 0.003 | ibrutinib 0.025 | [1] -0.101 | ralimetinib 0.021 | [2] -0.087 | [3] -0.012 | [4] -0.047 | pinometostat -0.057 | [5] 0 | [6] 0.09

SART3, A0A499FI31
active: [3] -0.379 | [6] -0.377
inactive: IRAK-1-4 Inhibitor I -0.021 | ibrutinib -0.017 | [1] 0.062 | ralimetinib 0.002 | [2] -0.033 | [4] -0.051 | pinometostat -0.025 | [5] 0.021

SIRT2 (UniProt Q8IXJ6)
inactive: IRAK-1-4 Inhibitor I 0.047 | ibrutinib -0.003 | [1] -0.003 | ralimetinib -0.023 | [2] 0.041 | [3] -0.033 | [4] 0.028 | pinometostat -0.002 | [5] -0.075 | [6] -0.022

RPS6KA1 isoform 2 (UniProt Q15418)
inactive: IRAK-1-4 Inhibitor I -0.013 | ibrutinib -0.062 | [1] -0.167 | [2] -0.092 | [3] -0.164 | [4] 0.059 | pinometostat -0.006 | [5] 0.017 | [6] 0.018
active: ralimetinib -0.429

SCAMP2 (UniProt H3BUB6)
inactive: IRAK-1-4 Inhibitor I 0.078 | ibrutinib 0.103 | [1] -0.171 | ralimetinib -0.278 | [2] 0.102 | [3] -0.055 | [4] 0.192 | pinometostat 0.053 | [5] 0.111 | [6] 0.059

RBM17 (UniProt Q96I25)
inactive: IRAK-1-4 Inhibitor I -0.037 | ibrutinib 0.114 | [1] -0.179 | ralimetinib 0.158 | [2] -0.077 | [3] -0.053 | [4] 0.029 | pinometostat 0.11 | [5] -0.005 | [6] 0.012
